TEAD-YAP block = TEAD-YAP interaction inhibition. HEK-TIYL cells, TEAD-Gal4/YAP UAS-luciferase luminescence. inhibition, % at 9.12 µM. actives 1.4% (n = 640,000); in the data active = inhibition above about 32%;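 note: 0% = median of test compound wells and 100% = reference inhibitor wells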
FBW7 activator = activators of human E3 ligase FBW7. Q969H0. AlphaScreen FBW7–phospho-cyclin E peptide binding, activator screen. normalized activity (activation), % at 26.1 µM. actives 0.13% (n = 650,000); in the data active = normalized activity above about 1.9%;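 note: purified mutant Fbw7 with reduced substrate affinity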
GPR151 activ = activates the human receptor GPR151 | AID 1508602 | actives 1% (n = 650,000) | activation, % at 11.2 µM | Q8TDV0 | PathHunter beta-arrestin GPR151 cells, luminescence; in the data active = activation above about 4.9%;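 note: 0% = median of compound wells and 100% = cells with positive control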
MITF inh = blocks human microphthalmia-associated transcription factor; O75030; AlphaScreen MITF homodimerization, bead proximity signal; inhibition, % at 2.6 µM; actives 0.91% (n = 650,000); AID 1259374; in the data active = inhibition above about 50%;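 note: 0% = vehicle wells with protein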
GPR151 conf act = confirmation of human GPR151 activators; shares compounds with GPR151 activ; GPR151 PathHunter beta-arrestin cells, luminescence, 90 min; % of EA-reagent control over plate median; activation, % at 11.2 µM; 6,700 tested, under 10 active;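 active = mean percent activation across replicates above the confirmation screen cutoff of 4.91%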
GPR119 ag = GPR119 activation, counter-screen for GPR151 activators; GPR119 PathHunter beta-arrestin cells, luminescence, 90 min; 0 = compound-well median, 100 = enzyme-acceptor control; shares compounds with GPR151 activ; AID 1508611; activation, % at 11.2 µM; actives 0.3% (n = 6,700);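 active = mean percent activation in the counterscreen above 29.09%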;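 note: counterscreen on off-target GPR119 to flag nonselective hits from the GPR151 activator screen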
Target sequence (Q8TDV5 whole entry, looked up): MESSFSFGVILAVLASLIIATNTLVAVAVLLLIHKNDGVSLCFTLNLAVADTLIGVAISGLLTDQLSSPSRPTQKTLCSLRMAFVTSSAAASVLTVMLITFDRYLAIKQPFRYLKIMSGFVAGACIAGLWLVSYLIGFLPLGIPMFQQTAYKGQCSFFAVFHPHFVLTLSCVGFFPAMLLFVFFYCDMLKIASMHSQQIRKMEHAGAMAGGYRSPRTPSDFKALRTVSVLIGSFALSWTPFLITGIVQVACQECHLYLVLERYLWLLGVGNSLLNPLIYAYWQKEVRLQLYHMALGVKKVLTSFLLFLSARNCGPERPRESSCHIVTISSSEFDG
Numbers without * were called inactive; . = no result given; ! = a repeat was not active. Sampled rows, rich in hits. Any-hit rate of the full collection: about 3.5%.

SMILES	TEAD-YAP block	FBW7 activator	GPR151 activ	MITF inh	GPR151 conf act	GPR119 ag
C=CCc1ccc(O)c(-c2cc(CC=C)ccc2O)c1	0	1	0	14	.	.
CCCCCCCCCCCCCCCCOP(=O)(O)OCC[N+](C)(C)C	5	0	11*!	-13	0	6
CCNC(=O)C(C)Oc1ccc(Cl)cc1C (centres undefined)	2	0	5.5*	-8	0	5
Cc1nc2sccn2c(=O)c1S(=O)(=O)N1CCC(Cc2ccccc2)CC1	-4	0	6.2*	5	0	0
CCOC(=O)c1[nH]c(C)c(C(=O)OCc2nc3ccc(Cl)cc3n2CCO)c1C	56*	0	6.3*	-2	1	-2
CC1=CC2=NC(=O)/C(=C\c3ccc(-c4cccc(Cl)c4)o3)C(=N)N2O1	7	0	5.9*	-1	0	11
CC(=O)N/N=C/c1ccc(-c2ccc([N+](=O)[O-])cc2Br)o1	8	0	-2	-25	.	.
COC(=O)c1c(OCc2ccccn2)cc(=O)n2c1CCN(C(=O)c1ccccc1C)CC2	-1	0	-1	-15	.	.
Cc1ccc(C2=CC(c3ccc(Cl)cc3)n3nc(CCCO)nc3N2)cc1 (centres undefined)	7	0	-1	16	.	.
Cc1no[n+]([O-])c1COc1ccccc1C=C1C(=O)NC(=S)NC1=O	-1	0	6.2*	29	0	-1
NC(=O)CSc1nnc2n(Cc3ccccc3)c3ccccc3n12	-7	0	6.1*	-3	1	-3
CCc1nn(C(CC)C(=O)NC2CCCC2)c(=O)c2cc3occc3n12 (centres undefined)	8	0	-1	-32	.	.
COC(=O)c1cc2c(cc1NC(=O)NCc1noc3ccccc13)OCO2	11	0	9.2*	9	1	-3
Cc1nc2sccn2c(=O)c1S(=O)(=O)NC1CCCCCC1	9	0	0	-2	.	.
CC(C)N(CCNc1ncnc2nc(Nc3nccc4ccccc34)[nH]c12)C(C)C	-3	0	6.1*	9	0	-5
Cc1nn(C)c(C)c1-c1cccc(C(N)=O)c1	0	0	0	-5	.	.
CC(C)N(C(=O)C(F)(F)F)C(C(=O)NC1CCCCC1)c1ccncc1 (centres undefined)	0	0	5.8*	-4	1	5
O=C(Cn1cnc2ccccc2c1=O)NCCC(=O)N1CCN(Cc2ccc3c(c2)OCO3)CC1	6	0	5.4*	-31	0	16
COc1ccc(CN2CCN(CCOCCO)CC2)cc1	6	0	2	14	.	.
O=c1[nH]c(=S)n(-c2ccccc2F)c(O)c1C=Nc1ccccc1Cl	5	0	1	9	.	.
N#C/C(=C/c1ccc(N2CCOCC2)c([N+](=O)[O-])c1)c1nc2ccccc2[nH]1	-19	0	5.2*	-25	-2	-6
O=C1N=C(N2CCOCC2)S/C1=C\c1cccc2ccccc12	-40	0	6.1*	17	0	-3
OCCNCCCOc1cccc(Cl)c1Cl	70*	0	5.5*!	11	0	0
COc1ccc(C2CC(=O)C3=C(C2)NC(C)=C(C(=O)OC(C)C)C3c2ccc(Cl)cc2Cl)cc1OC (centres undefined)	6	0	0	-9	.	.
COc1ccc(C2=NN(C(=O)c3cccnc3)C(O)(C(F)(F)F)C2)cc1 (centres undefined)	-4	0	0	5	.	.
SMILES	TEAD-YAP block	FBW7 activator	GPR151 activ	MITF inh	GPR151 conf act	GPR119 ag
CCO/C(C)=C/c1oc2ccc(-c3ccccc3)cc2[n+]1CCCS(=O)(=O)O	6	0	5.6*	6	0	-5
CCOc1ccc(C(=O)Nc2cc3nn(-c4ccc(OC)cc4)nc3cc2C)cc1Br	3	0	0	-19	.	.
O=C(c1ccccc1)c1ccc(-n2ccnc2)c([N+](=O)[O-])c1	3	0	7.3*	8	0	3
CCCSc1nc2c(c(=O)[nH]c(=O)n2C)n1CC(O)Oc1cccc2ccccc12 (centres undefined)	10	0	6.2*	11	0	-8
CN(C)C(=O)NCCn1cnc2c1c(=O)n(C)c(=O)n2C	3	0	6.2*	13	-1	-2
O=c1ccn([C@@H]2O[C@H](COP(=O)(O)OP(=O)(O)O)[C@@H](O)[C@H]2O)c(=O)[nH]1	0	0	5.1*	19	-1	-2
Cc1csc(NC(=O)CSc2ncnc3c2sc2nc4ccccc4cc23)n1	1	0	-1	6	.	.
CCOC(=O)C1CCN(C(=O)CSCc2ccc(Cl)cc2)CC1	-3	0	0	-3	.	.
COc1ccc(C(=O)NCCC(=O)NCC2CCCO2)cc1OC (centres undefined)	-8	0	5.7*	-4	0	9
Cn1cc(-c2cccc3cnc(Nc4ccc(-n5cnc(N6CCOCC6)n5)cc4)nc23)cn1	2	0	0	1	.	.
CC(=O)Oc1cccc(N2C(=O)c3ccc(C(=O)Nc4cc(C(=O)O)ccc4C)cc3C2=O)c1	-18	0	0	4	.	.
CC(C)c1ccc(OCC(=O)O/N=C(\N)c2cccc([N+](=O)[O-])c2)cc1	-4	0	16*	-11	0	-7
COc1ccc(OC)c(/C=C\c2onc(C)c2[N+](=O)[O-])c1	2	0	8.9*	-17	0	-8
O=C(Nc1cccc(Br)c1)C1CCN(S(=O)(=O)c2ccccc2)CC1	-6	0	2	15	.	.
CCc1nn(C(CC)C(=O)NC2CCCC2)c(=O)c2cc3oc(C)cc3n12 (centres undefined)	5	0	13*	4	0	-1
CCN(CC)C(=O)C1CCCN(c2nc(Nc3cc(OC)c(OC)c(OC)c3)c3ncn(CCN4CCCC4=O)c3n2)C1 (centres undefined)	7	0	-1	9	.	.
Cc1ccnc2nc(C(=O)Nc3nc(-c4cccs4)cs3)nn12	-17	0	-1	14	.	.
CC(C)NC(=O)C1CCN(C2CCN(Cc3cccn3-c3cccnc3)CC2)CC1	-6	0	-1	5	.	.
Cc1ccc(NC(=O)CCCC(=O)Nc2ccc(C)cc2)cc1	7	0	0	-4	.	.
Cc1cccc(-c2n[nH]c(=S)n2CC(=O)O)c1	3	0	7.2*	7	0	3
COc1ccc(CCNC(=O)N2CCN(Cc3nc4ccccc4[nH]3)CC2)cc1	8	-1	-1	9	.	.

Bioassay records from PubChem BioAssay.
